# Experimental data from PubChem BioAssay (NCATS).
# Inconclusive results are not listed. Values without a mark were called inactive. The source made the active and inactive calls. Calls follow the shape of the full dose curve; tested in HEK293 reporter line.
# Experiment: qHTS for Inhibitors of the Functional Ribonucleoprotein Complex (vRNP) of Lymphocytic Choriomeningitis Arenaviruses (LCMV): Viability assay - alamar blue signal for LCMV Primary Screen (AID 1347085); also: nearly all actives have a fitted effect of over 80% in size
# Conditions: alamar blue viability counter-screen, LCMV vRNP screen cells; series mostly up to 57.5 µM; activity change, negative = lower viability: at the top concentration
# % is scaled to controls: 0 for no effect and ±100 for the full control effect.
SMILES,"activity change, negative = lower viability",Potency
Nc1ccc(C(=O)O)cc1,-0.628%,–
O=C1c2c(O)cccc2Cc2cccc(O)c21,2.71%,–
CC(=O)c1ccc(S(=O)(=O)NC(=O)NC2CCCCC2)cc1,–,inactive
CC(C)[N+](C)(C)CC(O)COc1cccc2ccccc12 (stereo unspecified),-3.93%,–
Nc1ccc(C(=O)OCC(O)CO)cc1 (stereo unspecified),3.31%,–
COc1ccnc(CS(=O)c2nc3ccc(OC(F)F)cc3[nH]2)c1OC (stereo unspecified),12.6%,–
CC(=O)N(CC(O)CO)c1c(I)c(C(=O)NCC(O)CO)c(I)c(C(=O)NCC(O)CO)c1I (stereo unspecified),6.63%,–
Cc1ccc(S(=O)(=O)NC(=O)NC2CCCCC2)cc1,14.3%,–
Cc1ccc(C(=O)C(=O)O)cc1C,1.78%,–
CC(=O)c1ccc(OCC(=O)N2CCCCC2)cc1,2.4%,–
CCCC(=O)O[C@]1(C(=O)COC(=O)CC)CC[C@H]2[C@@H]3CCC4=CC(=O)CC[C@]4(C)[C@H]3[C@@H](O)C[C@@]21C,-107% [at 24.7 µM],–
COCCc1ccccn1,13.6%,–
CCOC(=O)C1=C[C@@H](OC(CC)CC)[C@H](NC(C)=O)[C@@H](N)C1,0.553%,–
Cc1ccccc1OCC(O)CO (stereo unspecified),7.28%,–
O=C(O)Cc1cn(-c2ccccc2)nc1-c1ccc(Cl)cc1,0.705%,–
COC(=O)C1=C(C)NC(C)=C(C(=O)OCC(C)=O)C1c1ccccc1[N+](=O)[O-] (stereo unspecified),-2.8%,–
Nc1ccc(C(=O)O)c(O)c1,-1.62%,–
CC(CCc1ccc2c(c1)OCO2)NN (stereo unspecified),-3.27%,–
O=C(O)[C@H](O)c1ccccc1,2.06%,–
CCN(CC)CCNC(=O)c1cc(S(C)(=O)=O)ccc1OC,–,inactive
CCOCCn1c(C2CCN(CCc3ccc(C(C)(C)C(=O)O)cc3)CC2)nc2ccccc21,0.786%,–
